{
  "source": "PubChem BioAssay AID623870",
  "about": "(Broad Institute, 2012)",
  "note": "In all, about 390,000 compounds went through this assay and about 2,600 (0.67%) were called active.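 Rule for the calls: active = mean inhibition of replicates at least 50% and at least half of replicates each reaching 50%; inconclusive = half or more replicates reach 50% but mean below 50%; inactive = the rest.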 Shown is part of a subset that was picked to be rich in actives.",
  "data": [
    {"target": "Transforming acidic coiled-coil-containing protein 3 (Homo sapiens) (UniProt Q9Y6A5)", "assay": "inhibitors of ARNT PAS-B binding to TACC3 – biochemical, AlphaScreen, single concentration, primary screen (AID 623870);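 note: 0% = complete ARNT plus TACC3 wells and 100% = ARNT alone without TACC3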", "settings": "AlphaScreen His-ARNT PAS-B/GST-TACC3 binding, luminescence; at 9.99 µM; hits give high values; TACC3 fragment carries E629A point mutation", "values": [
      {"smiles": "COc1ccc(S(=O)(=O)N(C)C[C@H]2Oc3ccc(NC(=O)CCC(F)(F)F)cc3CC(=O)N([C@H](C)CO)C[C@@H]2C)cc1", "inhibition": "14.1% (inactive)"},
      {"smiles": "O=C(C[C@H]1C[C@H]2c3cc(NC(=O)Nc4ccccc4F)ccc3O[C@H]2[C@H](CO)O1)NCc1ccccn1", "inhibition": "-10.9% (inactive)"},
      {"smiles": "Cc1cc(C(=O)N/N=C/c2cc([N+](=O)[O-])cc(C)c2O)n[nH]1", "inhibition": "64.3% (active)"},
      {"smiles": "C[C@@H]1CN([C@H](C)CO)C(=O)c2c(c3ccccc3n2C)-c2ccccc2CO[C@@H]1CN(C)C(=O)Nc1ccccc1", "inhibition": "6.33% (inactive)"},
      {"smiles": "Cc1noc(C)c1NC(=O)Nc1ccc2c(c1)C(=O)N([C@@H](C)CO)C[C@H](C)[C@H](CN(C)S(=O)(=O)c1cn(C)cn1)OCCCC[C@@H](C)O2", "inhibition": "-9.38% (inactive)"},
      {"smiles": "CN(C)Cc1cn(CC[C@H]2CC[C@@H](NS(=O)(=O)c3ccccc3)[C@H](CO)O2)nn1", "inhibition": "-3.27% (inactive)"},
      {"smiles": "COC(=O)CC1=NN(c2nc(C)cc(C)n2)C(=O)C1", "inhibition": "13.9% (active)"},
      {"smiles": "CN(C)C(=O)c1cccc(-c2ccc3c(c2)[C@H]2[C@H](CCN2S(=O)(=O)c2cn(C)cn2)[C@@H](CO)N3)c1", "inhibition": "0.583% (inactive)"},
      {"smiles": "Cc1cccc(S(=O)(=O)N[C@H]2CC[C@@H](CCNS(=O)(=O)c3ccccc3F)O[C@H]2CO)c1", "inhibition": "1.77% (inactive)"},
      {"smiles": "COCC(=O)N1C[C@@H](C)[C@H](OC)CN(C)C(=O)c2ccc(NC(=O)c3ccc(OC)cc3)cc2OC[C@@H]1C", "inhibition": "-7.16% (inactive)"},
      {"smiles": "CCOC(=O)N1CCN(C(=O)C2CCN(c3ncnc4c3sc3cccc(F)c34)CC2)CC1", "inhibition": "-0.287% (inactive)"},
      {"smiles": "c1ccc(-c2noc(-c3cccs3)n2)nc1", "inhibition": "48.9% (active)"},
      {"smiles": "CCCNC(=O)N(C)C[C@H]1Oc2ncc(-c3cccc(C#N)c3)cc2C(=O)N([C@@H](C)CO)C[C@@H]1C", "inhibition": "-5.02% (inactive)"},
      {"smiles": "CNC[C@@H]1OCCCC[C@H](C)Oc2ccc(NS(=O)(=O)c3ccc(F)cc3)cc2C(=O)N([C@@H](C)CO)C[C@@H]1C", "inhibition": "-1.03% (inactive)"},
      {"smiles": "N/C(=N\\OC(=O)CCC1CCCCC1)c1ccccn1", "inhibition": "-3.39% (inactive)"},
      {"smiles": "CCNC(=O)C[C@H]1CC[C@@H](NC(=O)C2CCOCC2)[C@@H](CO)O1", "inhibition": "-5.26% (inactive)"},
      {"smiles": "CCOC(=O)C1CCN(C(=O)C2CCN(S(=O)(=O)c3c(C)noc3C)CC2)CC1", "inhibition": "46.8% (active)"},
      {"smiles": "CC(C)C#Cc1cnc2c(c1)C(=O)N([C@H](C)CO)C[C@H](C)[C@@H](CN(C)C(=O)Nc1cc(F)ccc1F)O2", "inhibition": "2.21% (inactive)"},
      {"smiles": "CN(C)C(=O)[C@@H]1[C@@H](CO)[C@@H]2Cn3c(cccc3=O)[C@H]1N2CC1CCCCC1", "inhibition": "10.9% (inactive)"},
      {"smiles": "CCCC(=O)Nc1ccc2c(c1)C(=O)N(C)C[C@@H](OC)[C@@H](C)CN(Cc1cncnc1)[C@@H](C)CO2", "inhibition": "-2.89% (inactive)"},
      {"smiles": "CC(C)NC(=O)N[C@H]1CC[C@H](CC(=O)NCCCN(C)C)O[C@H]1CO", "inhibition": "-5.48% (inactive)"},
      {"smiles": "O=C(Nc1cc(F)ccc1F)N1C[C@H]2[C@@H](c3ccccc31)[C@@H](CO)N2CC1CCCC1", "inhibition": "-1.12% (inactive)"},
      {"smiles": "O=C(Nn1cc(C(=O)N2CCN(c3ccccc3F)CC2)c2ccccc2c1=O)c1cnccn1", "inhibition": "68.5% (active)"},
      {"smiles": "O=C(C[C@@H]1C[C@@H]2c3cc(NS(=O)(=O)c4ccc(F)cc4)ccc3O[C@@H]2[C@H](CO)O1)NCc1ccccc1F", "inhibition": "-1.77% (inactive)"},
      {"smiles": "CCCN(C)C[C@@H]1Oc2cc(C#CCc3ccccc3)ccc2S(=O)(=O)N([C@H](C)CO)C[C@@H]1C", "inhibition": "1.97% (inactive)"},
      {"smiles": "COc1ccccc1C(=O)Nc1ccc2c(c1)C(=O)N(C)C[C@@H](OC)[C@@H](C)CN(C)[C@H](C)CO2", "inhibition": "5.81% (inactive)"},
      {"smiles": "CCCNC(=O)N1C[C@@H](O)COC[C@H]2O[C@H](CC(=O)NCCCN3CCOCC3)CC[C@@H]21", "inhibition": "-6.54% (inactive)"},
      {"smiles": "COc1ccc(C#Cc2cnc3c(c2)C(=O)N([C@H](C)CO)C[C@H](C)[C@H](CN(C)C(=O)CC2CC2)O3)cc1", "inhibition": "3.95% (inactive)"},
      {"smiles": "Cc1ccccc1Nc1nc(N)nc(CSc2nnc3ccccn23)n1", "inhibition": "-0.395% (inactive)"},
      {"smiles": "COc1cccc(N(CC(=O)N2CCc3ccccc3C2)S(C)(=O)=O)c1", "inhibition": "1.07% (inactive)"},
      {"smiles": "O=C(C[C@@H]1C=C[C@@H](NC(=O)c2ccccc2)[C@H](CO)O1)NCCc1ccncc1", "inhibition": "-9.84% (inactive)"},
      {"smiles": "COc1ccc(NC(=O)N(C)C[C@@H]2Oc3ccc(NS(C)(=O)=O)cc3C(=O)N([C@@H](C)CO)C[C@@H]2C)cc1", "inhibition": "-7.68% (inactive)"},
      {"smiles": "COc1ccc(-c2ccc3c(c2)O[C@H](CN(C)Cc2ccccc2C(=O)O)[C@H](C)CN([C@@H](C)CO)S3(=O)=O)cc1", "inhibition": "5.2% (inactive)"},
      {"smiles": "CC(C)NC(=O)Nc1ccc2c(c1)CC(=O)N([C@@H](C)CO)C[C@@H](C)[C@H](CN(C)CC1CC1)O2", "inhibition": "-5.56% (inactive)"},
      {"smiles": "CN1c2ccc(C=O)c3c(C=O)ccc(c23)N(C)C1(C)C", "inhibition": "13.9% (active)"},
      {"smiles": "O=C(c1cccc(F)c1)N1CCN(c2ccc([N+](=O)[O-])c3cccnc23)CC1", "inhibition": "-1.2% (inactive)"},
      {"smiles": "CCCNC(=O)Nc1ccc2c(c1)C(=O)N(C)C[C@@H](OC)[C@@H](C)CN(Cc1ccccn1)[C@@H](C)CO2", "inhibition": "-2.12% (inactive)"}
    ]}
  ]
}
